Compound activity from PubChem BioAssay.
Compounds with a hit are over-represented: about 7% of the library has one in this group of screens.
KAT2A inh: GCN5L2 (KAT2A) acetyltransferase inhibition; Q92830; GCN5L2 HAT assay, ThioGlo1 CoA-SH fluorescence; Potency, µM (titrated, usually from 58.9 µM), actives largely listed as inhibitors; hit rate 0.21% among 390,000; AID 504327
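Titration-based screen in which CoA formation is detected via maleimide probe ThioGlo1 (50uM) turning fluorescent on thiol reaction; substrates H3(1-25) 75uM and acetyl-CoA 70uM, GCN5L2 20nM, 20 min incubation at room temperature.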
PI5P4Ka inh: blocks human PI5P4K alpha kinase activity; P48426; PI5P4Kalpha enzyme, ADP-Glo luminescence, 60 min; active compounds read low; max response, %; hit rate 1.2% among 330,000; active = max response of -50% or lower; inconclusive = between -30% and -50%; inactive = -30% or higher; note: value at the top dose of about 77 µM
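Single end-point luminescence (ADP-Glo) quantified ADP from PI5P4Kalpha turnover; ATP 5 microM final, 1 h at RT, 0.1% CHAPS and 0.28 mM EGTA in HEPES pH 7.4.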
PLK1 PBD inh: blocks phosphopeptide binding to human PLK1 polo-box domain; hit rate 2.8% among 360,000; P53350; Potency, µM, usual class: inhibitors; Plk1 PBD binding of FITC phosphopeptide, fluorescence polarization; AID 720504; note: series mostly up to about 57 µM; nearly all actives have a fitted effect of over 65% in size
HP1b binding inh: inhibitors of HP1-beta chromodomain binding to methylated histone tails; AlphaScreen HP1-beta / biotin-H3K9me3 peptide binding; Potency, µM (titrated, usually from 114 µM), hits mostly inhibitors; hit rate 0.56% among 390,000; P83916; AID 540317; note: nearly all actives have a fitted effect of over 70% in size
Target sequence (P83916 whole entry, looked up): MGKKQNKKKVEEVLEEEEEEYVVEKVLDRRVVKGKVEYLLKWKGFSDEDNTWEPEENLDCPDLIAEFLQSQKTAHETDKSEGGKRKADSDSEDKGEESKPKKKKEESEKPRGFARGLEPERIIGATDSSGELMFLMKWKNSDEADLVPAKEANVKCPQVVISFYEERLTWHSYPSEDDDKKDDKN
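AlphaScreen: HP1-beta (50 nM) preformed 30 min with biotin-H3(1-18)K9me3 peptide (50 nM) in PBS pH 7.4, 0.01% Tween-20. Compound added for 30 min at RT, then streptavidin donor/nickel chelate acceptor beads (10 ug/mL) for 30 min.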
JMJD2A Tudor inh: blocks the human JMJD2A Tudor domain; O75164; AlphaScreen JMJD2A-Tudor / H3K4me3 peptide binding; Potency, µM (top dose mostly 114 µM), hits mostly inhibitors; hit rate 4.4% among 390,000; note: nearly all actives have a fitted effect of over 50% in size
BAZ2B block: inhibitors of human BAZ2B bromodomain | Q9UIF8 | AlphaScreen BAZ2B-H3K14Ac peptide displacement | Potency, µM (titrated, usually from 114 µM), hits mostly inhibitors | hit rate 4.4% among 360,000 | AID 504333; note: nearly all actives have a fitted effect of over 60% in size
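AlphaScreen displacement: compounds (up to 110uM) incubated 30 min at room temperature with a preformed 50 nM BAZ2B/50 nM biotinylated H3K14Ac peptide complex in PBS pH 7.4 with Tween-20. Donor and acceptor beads at 10 ug/mL final added, 20 min light-protected before reading.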
12-hLO cuvette: 12-hLO (human) inhibition, 8HQ series round 1; hit rate 60% among 35; purified 12-hLO, cuvette UV 234 nm product formation; AID 2163; shares compounds with BAZ2B block; Potency, µM, usual class: inhibitors;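 active = compounds that slowed 12-hLO product formation enough to yield a measured IC50 potency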
KDM4E inh: inhibitors of human JMJD2E demethylase, 8HQ series round 1. AID 493212. shares compounds with BAZ2B block. Potency, µM (titrated, usually from 57 µM), usual class: inhibitors. hit rate 89% among 130. JMJD2E demethylase, FDH-coupled NADH fluorescence (FDH is formaldehyde dehydrogenase)
Target sequence (B2RXH2 1-337 limits assumed): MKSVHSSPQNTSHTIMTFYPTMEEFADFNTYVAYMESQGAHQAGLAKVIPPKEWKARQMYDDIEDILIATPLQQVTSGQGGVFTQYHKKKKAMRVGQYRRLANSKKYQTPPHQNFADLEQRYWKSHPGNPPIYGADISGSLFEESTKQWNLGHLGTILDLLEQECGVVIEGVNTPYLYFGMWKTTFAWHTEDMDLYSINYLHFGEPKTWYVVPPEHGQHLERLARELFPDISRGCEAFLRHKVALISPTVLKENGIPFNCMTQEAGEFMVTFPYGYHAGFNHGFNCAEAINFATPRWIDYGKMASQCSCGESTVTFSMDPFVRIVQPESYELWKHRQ
ME-1 growth: reduces ME-1 leukemia cell proliferation. Potency, µM (titrated, usually from 56.1 µM), hits mostly inhibitors. hit rate 20% among 140. AID 504370. ME-1 cell proliferation, ATP luminescence, 48 h. shares compounds with BAZ2B block
Hits are given with their value; [ ] = another dose, or the depositor's remark. Unless noted, calls come from the whole dose curve; as a rule, active = well fitted curve in the direction sought with a large enough effect; inconclusive = small, poorly fitted or top-dose-only effect, or another doubt; inactive = no such curve, though single readings can be large; an effect the other way counts as inactive or inconclusive.

Screening Cc1ccc(S(=O)(=O)C(CNS(=O)(=O)c2ccc(F)c(C(F)(F)F)c2)c2ccco2)cc1 (centres undefined) returned KAT2A inh inactive, HP1b binding inh inactive, JMJD2A Tudor inh inactive and BAZ2B block inactive.
`N[C@H](Cc1ccc(O)c(O)c1)C(=O)O` gave ME-1 growth inactive.
For Cc1nn(Cc2ccccc2)c(Cl)c1/C=C/C(=O)OC(C)C(=O)N1CCCC1 (centres undefined) the results were KAT2A inh inactive, PI5P4Ka inh inactive, PLK1 PBD inh inactive, HP1b binding inh inactive, JMJD2A Tudor inh inactive and BAZ2B block inactive.
For O=c1cc(CSc2n[nH]c(=O)n2C2CC2)c2ccc(O)cc2o1 the results were KAT2A inh inactive, PI5P4Ka inh inactive, PLK1 PBD inh inactive, HP1b binding inh inactive, JMJD2A Tudor inh inactive and BAZ2B block inactive.
For CCCNc1nc2ccccc2c(=O)[nH]1 the results were KAT2A inh inactive, PI5P4Ka inh inactive, PLK1 PBD inh inactive, HP1b binding inh inactive, JMJD2A Tudor inh inactive and BAZ2B block inactive.
Screening N#Cc1ccc(S(=O)(=O)NC2CCCCNC2=O)cc1 (centres undefined) returned KAT2A inh inactive, PI5P4Ka inh inactive, PLK1 PBD inh inactive, HP1b binding inh inactive, JMJD2A Tudor inh inactive and BAZ2B block inactive.
`CC(=O)NC(c1ccco1)c1cc(Cl)c2ccc(N3CCCCC3)nc2c1O` (centres undefined) gave KAT2A inh inactive, BAZ2B block inconclusive, 12-hLO cuvette inactive and KDM4E inh 20µM.
Screening NC(Cc1ccc(O)c(O)c1)C(=O)O (centres undefined) returned ME-1 growth inconclusive.
`COc1ccc(C(=O)N2CCN(c3ccccc3OC)CC2)cc1` gave KAT2A inh inactive, PI5P4Ka inh inactive, PLK1 PBD inh inactive, HP1b binding inh inactive, JMJD2A Tudor inh inactive and BAZ2B block inactive.
For CC/C(=C(\c1ccccc1)c1ccc(OCCN(C)C)cc1)c1ccccc1 the results were KAT2A inh inconclusive, PI5P4Ka inh inactive, PLK1 PBD inh inactive, HP1b binding inh inconclusive, JMJD2A Tudor inh 45µM, BAZ2B block 35µM and ME-1 growth 24µM.
For CCC(=O)NC(c1ccco1)c1cc(Br)c2cccnc2c1O (centres undefined) the results were KAT2A inh inactive, BAZ2B block 28µM, 12-hLO cuvette 2µM and KDM4E inh 32µM.
CCC(=O)NC(c1cc(Cl)c2cccnc2c1O)C1CC1 (centres undefined) was read as KAT2A inh inactive, HP1b binding inh inactive, JMJD2A Tudor inh 79µM, BAZ2B block 32µM, 12-hLO cuvette 1.6µM and KDM4E inh 32µM.
For CCC(C)CN1C(=O)CSCC1(C)C(=O)Nc1c(C)cccc1C (centres undefined) the results were PI5P4Ka inh inactive and PLK1 PBD inh inactive.
For CS(=O)(=O)c1cccc(-c2nnc(NC(=O)c3ccc4c(c3)OCCO4)o2)c1 the results were KAT2A inh inactive, HP1b binding inh inactive, JMJD2A Tudor inh inactive and BAZ2B block inconclusive.
Screening CC1CCN(C(=O)COC(=O)c2ccc(N3CCCC3=O)cc2)CC1 returned KAT2A inh inactive, PI5P4Ka inh inactive, PLK1 PBD inh inactive, HP1b binding inh inactive, JMJD2A Tudor inh inactive and BAZ2B block inactive.
CC(=O)Nc1ccc(C)cc1 was read as KAT2A inh inactive, PI5P4Ka inh inactive, PLK1 PBD inh inactive, HP1b binding inh inactive, JMJD2A Tudor inh inactive and BAZ2B block inactive.
For O=C1c2ccccc2C(=O)N1/N=C/c1ccc(O)c(O)c1O the results were KAT2A inh inactive, PI5P4Ka inh -55, PLK1 PBD inh 13µM, HP1b binding inh 22µM, JMJD2A Tudor inh 22µM, BAZ2B block inconclusive and ME-1 growth inconclusive.
For COc1ccc(-n2nc3c(N4CCC(C(=O)NCc5cccc(F)c5)CC4)nnc(C)c3c2C)cc1 the results were KAT2A inh inactive, HP1b binding inh inactive, JMJD2A Tudor inh inactive and BAZ2B block inconclusive.
Screening CC(=O)Oc1cc2cccc(OC(C)=O)c(=O)c2c(OC(C)=O)c1OC(C)=O returned KAT2A inh inactive, PI5P4Ka inh -89, PLK1 PBD inh inconclusive, HP1b binding inh inconclusive, JMJD2A Tudor inh 8.9µM, BAZ2B block 1.6µM and ME-1 growth inconclusive.
For CC(=O)NC(c1cc(F)c2cccnc2c1O)C1CC1 (centres undefined) the results were KAT2A inh inactive, HP1b binding inh inactive, JMJD2A Tudor inh 79µM, BAZ2B block 50µM, 12-hLO cuvette inactive and KDM4E inh 29µM.
C=CN1CCCC1=O was read as KAT2A inh inactive and ME-1 growth inactive.
For COc1cc(/C=N/NC(=O)c2cncc(Br)c2)cc([N+](=O)[O-])c1O the results were KAT2A inh inconclusive, PI5P4Ka inh inconclusive, PLK1 PBD inh inactive, HP1b binding inh inactive, JMJD2A Tudor inh inactive[11.4 µM], BAZ2B block 8.9µM and ME-1 growth 35µM.
For CC1(C)CN(CCc2ccccc2)C(=O)[C@H]1CC(=O)Nc1ccccc1 the results were PI5P4Ka inh inactive and PLK1 PBD inh inactive.
For c1ccc(CSc2ccc(-c3ccccn3)nn2)nc1 the results were KAT2A inh inactive, PI5P4Ka inh inactive, PLK1 PBD inh inactive, HP1b binding inh inactive, JMJD2A Tudor inh inconclusive, BAZ2B block 4.5µM and ME-1 growth inconclusive.
COc1cc(C2NC(=O)c3ccccc3O2)cc(OC)c1OC (centres undefined) was read as KAT2A inh inactive, PI5P4Ka inh inactive, PLK1 PBD inh inactive, HP1b binding inh inactive, JMJD2A Tudor inh inactive and BAZ2B block inactive.
Screening Nc1ccc(N)c(C(=O)O)c1 returned KAT2A inh 7.9µM, PI5P4Ka inh -91, PLK1 PBD inh 24µM, HP1b binding inh 3.2µM, JMJD2A Tudor inh 3.5µM, BAZ2B block 4µM and ME-1 growth inactive.
CCSC1=NC2(CCN(C(=O)NC3CCCCC3)CC2)N=C1c1ccc(Cl)cc1 was read as KAT2A inh inactive, HP1b binding inh inactive, JMJD2A Tudor inh inactive and BAZ2B block inactive.
CCC(=O)NC(c1cc(Cl)c2cccnc2c1O)C(C)C (centres undefined) was read as KAT2A inh inactive, HP1b binding inh inactive, JMJD2A Tudor inh inconclusive, BAZ2B block 79µM, 12-hLO cuvette 1.2µM and KDM4E inh 20µM.
